The nature of experiment [1]: differential killing of epithelial or mesenchymal cells, primary screen, imaging, PC-3E GFP, TEM4-18 mCherry, co-culture (AID 1345086;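 active = compounds killing one labelled cell type while sparing the other, by normalised counts and ratio limits, not self-fluorescent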;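 as to all read-outs here: cells exposed to compound for 72 h before imaging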;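 as to red/green cell ratio (normalised): normalised mesenchymal count divided by normalised epithelial count so high means epithelial killing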). To be noted: imaging cell counts, at 1 µM; for red/green cell ratio (normalised): actives lie on both sides, counts scaled to control wells, 1 = unselective.
A short description of experiment [2]: growth inhibition of DIPG glioma cells, dose response, cell-based, SU-DIPG-XVII, MIPE5.0, CellTiter-Glo, qHTS (AID 1347060).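 As to AC50: cells exposed to compound for 48 hours before viability readout.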 To be noted: SU-DIPG-XVII viability, CellTiter-Glo ATP luminescence.
The nature of experiment [3]: viability loss in pontine glioma line – cell-based, SU-DIPG-XXV, MIPE5.0, CellTiter-Glo, qHTS, dose response (AID 1347065).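 Also: cells exposed to compound for 48 hours before ATP readout.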 To be noted: CellTiter-Glo ATP luminescence. On the technique in general: ATP-based viability assays read luminescence as a measure of living cells.
The nature of experiment [4]: JHH-DIPG-1 glioma cell viability, MIPE5.0 library, CellTiter-Glo luminescence, qHTS (AID 1347067).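 Also: cells exposed to compound for 48 hours before readout.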 The settings on record: JHH-DIPG-1 glioma viability, CellTiter-Glo ATP luminescence.
A short description of experiment [5]: sensitizers of A549 cells to miR-34 induction, primary screen, imaging, A549 dox-inducible miR-34, nuclei and caspase counts (AID 1347080;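 active = compounds whose cell count with miR-34 switched on is under 0.7 times the count with it off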). To be noted: A549 miR-34 inducible, Hoechst nuclei count, 48 h.
Experiment [6] in a line: survival rescue of mitochondrial mutant cells in low glucose, primary screen, MELAS cybrids, Rieske KO mouse fibroblasts, CellTiter-Glo (AID 1508586;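 active = mean z-score across replicates of 1.96 or higher in either the MELAS or the Rieske mutant cell line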;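 also: z relative to plate mean and SD of compound and empty wells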).
The target of experiment [7] is NAD(+) hydrolase SARM1 (Homo sapiens) (UniProt Q6SZW1). In words: SARM1 TIR NADase inhibitors, cell lysate, NAD-Glo luminescence (AID 1508614;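 active = compound whose remaining NAD level is above about 45 nM, limit read from the data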;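 also: higher remaining NAD means stronger inhibition of SARM1 NADase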). The settings on record: SAM-TIR HEK293T lysate NADase, at 1 µM, stronger effect = higher value.
NAD(+) hydrolase SARM1 (Homo sapiens), sequence (Q6SZW1 whole entry, looked up, the tested form may be a part): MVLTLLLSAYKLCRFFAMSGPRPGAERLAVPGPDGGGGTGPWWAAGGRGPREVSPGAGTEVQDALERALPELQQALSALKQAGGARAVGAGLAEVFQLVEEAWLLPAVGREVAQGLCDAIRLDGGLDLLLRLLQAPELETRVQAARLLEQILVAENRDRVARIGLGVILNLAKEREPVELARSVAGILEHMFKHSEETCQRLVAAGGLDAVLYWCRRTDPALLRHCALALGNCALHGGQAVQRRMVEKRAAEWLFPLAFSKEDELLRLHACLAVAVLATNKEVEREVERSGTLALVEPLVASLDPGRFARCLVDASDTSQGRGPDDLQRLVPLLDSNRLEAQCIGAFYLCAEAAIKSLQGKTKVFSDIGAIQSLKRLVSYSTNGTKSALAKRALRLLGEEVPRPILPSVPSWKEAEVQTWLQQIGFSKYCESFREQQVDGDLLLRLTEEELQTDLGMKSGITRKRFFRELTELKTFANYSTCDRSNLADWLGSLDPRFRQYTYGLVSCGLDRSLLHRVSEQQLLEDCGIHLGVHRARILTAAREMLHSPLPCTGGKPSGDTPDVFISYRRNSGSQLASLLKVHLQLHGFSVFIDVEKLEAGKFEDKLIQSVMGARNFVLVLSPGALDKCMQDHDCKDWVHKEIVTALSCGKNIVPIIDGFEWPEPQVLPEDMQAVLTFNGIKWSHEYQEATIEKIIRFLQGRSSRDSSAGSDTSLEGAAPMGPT
Experiment [8] has as its target Mitogen-activated protein kinase 7 (Homo sapiens) (UniProt Q13164). Briefly: ERK5 transactivation activators in reporter cells, primary screen, cell-based, HTS (AID 1508626;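 active = luciferase signal above three times the same-plate solvent-only control wells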;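 also: luciferase driven by Gal4-ERK5 fusion binding five Gal4 sites before minimal TATA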). To be noted: HeLa Gal4-ERK5 transactivation, 18 h, at 5 µM, stronger effect = higher value.
Experiment [9] is described as follows: LFS_MB_P medulloblastoma growth inhibition, cell-based, chromothripsis tumors, cisplatin or BGB combos (AID 1671449; in the data active = inhibition above about 80%;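 also: cells exposed for 96 hours; 0% = vehicle DMSO and 100% = killing by high DMSO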). To be noted: LFS_MB_P medulloblastoma cells.
A short description of experiment [10]: HDN33 neuroblastoma growth inhibition, cell-based, chromothripsis tumors, cisplatin or BGB combos (AID 1671450; in the data active = inhibition above about 80%;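 also: cells exposed to compound for four days; 0% = vehicle DMSO and 100% = cell killing by high DMSO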). To be noted: HDN33 neuroblastoma cells, stronger effect = higher value.
The nature of experiment [11]: ICB984 medulloblastoma cell growth inhibition, synergistic combos for chromothripsis tumors, cisplatin or BGB combos (AID 1671451; call rule not given here;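 also: cells exposed for 96 hours before readout; 0% = vehicle DMSO and 100% = killing by high DMSO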). To be noted: ICB984 medulloblastoma cells, drug combinations, stronger effect = higher value.
Experiment [12] can be described thus: HTB85 osteosarcoma cell growth inhibition, synergistic combos for chromothripsis tumors, BGB or cisplatin IC20 combos (AID 1671453; in the data active = inhibition above about 80%;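 also: cells exposed for 96 hours before readout; 0% = vehicle DMSO and 100% = high DMSO killing control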). The settings on record: HTB85 osteosarcoma cells, drug combinations, stronger effect = higher value.
Experiment [13] in a line: MDA-MB-436 breast carcinoma cell growth inhibition, synergistic combos for chromothripsis tumors, BGB or cisplatin combos (AID 1671458; call rule not given here;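 also: cells exposed for 96 hours; 0% = vehicle DMSO and 100% = killing by high DMSO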). The settings on record: MDA-MB-436 breast carcinoma growth inhibition, drug combinations, stronger effect = higher value.
The mark [14] stands for this setting: measured here: epithelial PC-3E GFP cell survival.
Setting [15] is: measured here: mesenchymal TEM4-18 mCherry cell survival.
Setting [16] is: stronger effect = lower value, cell number ratio, induced over uninduced.
[17] abbreviates: measured here: relative caspase fold change +Dox/-Dox.
The mark [18] stands for this setting: measured here: total cells with miR-34 induction, stronger effect = lower value.
The mark [19] stands for this setting: measured here: total cells without miR-34 induction.

This note sets out measurements from PubChem BioAssay.

Where “and” joins values, the source holds several entries; their conditions need not be identical. Equal entries are not always repeated. Records with an inconclusive call do not appear. The source holds several records for some structures; these can differ, active in one and inactive in another. Calls of active or inactive are those of the source. Unless noted, the limit is not given here; nearly all actives have AC50 up to about 26 µM.

Mitogen-activated protein kinase 7 (Homo sapiens), sequence (Q13164 whole entry, looked up, the tested form may be a part): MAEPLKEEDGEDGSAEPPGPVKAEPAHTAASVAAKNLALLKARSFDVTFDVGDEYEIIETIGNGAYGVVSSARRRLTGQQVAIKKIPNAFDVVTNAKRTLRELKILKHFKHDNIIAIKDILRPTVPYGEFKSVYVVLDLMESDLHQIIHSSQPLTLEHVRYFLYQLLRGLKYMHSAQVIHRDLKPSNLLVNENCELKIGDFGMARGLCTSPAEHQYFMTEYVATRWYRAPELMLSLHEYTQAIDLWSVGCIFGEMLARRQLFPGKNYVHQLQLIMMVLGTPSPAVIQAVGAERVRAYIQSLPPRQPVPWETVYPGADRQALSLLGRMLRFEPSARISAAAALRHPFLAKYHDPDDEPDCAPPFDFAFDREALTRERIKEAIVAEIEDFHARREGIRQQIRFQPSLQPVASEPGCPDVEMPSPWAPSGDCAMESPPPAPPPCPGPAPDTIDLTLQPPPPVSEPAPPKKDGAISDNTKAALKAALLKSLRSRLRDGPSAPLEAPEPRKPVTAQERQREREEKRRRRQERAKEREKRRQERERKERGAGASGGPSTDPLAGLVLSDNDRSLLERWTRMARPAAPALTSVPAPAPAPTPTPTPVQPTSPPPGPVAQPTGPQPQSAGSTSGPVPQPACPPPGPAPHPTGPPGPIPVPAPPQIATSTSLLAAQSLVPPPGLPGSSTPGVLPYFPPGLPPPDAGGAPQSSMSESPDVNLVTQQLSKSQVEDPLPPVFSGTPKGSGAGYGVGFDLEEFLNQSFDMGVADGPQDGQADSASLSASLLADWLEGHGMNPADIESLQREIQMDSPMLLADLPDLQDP

Regarding `CN1C(C(=O)Nc2ccccn2)=C(O)c2sc(Cl)cc2S1(=O)=O`, in [1], the red/green cell ratio (normalised) was 0.78 (inactive). The normalised cell number was determined as 1.13 in [1] (setting [14]) and 0.88 in experiment [1] (setting [15]). Besides, the result in [2], in [3] and in experiment [4] was inactive. Also, the fold change in [5] (setting [16]) is 0.905 (inactive) and 0.871 (inactive); in [5] (setting [17]) it was 0.83 and 0.817. In addition, the cell count is 9030 and 7600 in [5] (setting [18]); 9980 and 8730 in [5] (setting [19]). Moreover, the z-score is -0.192 (inactive) in experiment [6] (MELAS cybrid survival, CellTiter-Glo 48 h, stronger effect = higher value) and 0.681 in experiment [6] (Rieske KO mouse fibroblast survival, CellTiter-Glo 72 h). Also, in experiment [7], the remaining NAD is 10 nM (inactive).

One may read the AC50 as the concentration giving half of the maximal activity seen. `COc1ccc2nc3cc(Cl)ccc3c(Nc3cc(CN4CCCC4)c(O)c(CN4CCCC4)c3)c2n1`: in [1], the red/green cell ratio (normalised) is 1.19 (inactive). The results for the normalised cell number in experiment [1] (setting [14]) and in experiment [1] (setting [15]) were 0.83 and 0.98, respectively. The AC50 in experiment [2] was 9.34 µM (active); in experiment [3], 7.42 µM (active); in experiment [4], 11.8 µM (active). The fold change in experiment [5] (setting [16]) is 1.01 (inactive); in experiment [5] (setting [17]), 0.832. Moreover, the results for the cell count in experiment [5] (setting [18]) and in experiment [5] (setting [19]) were 2320 and 2290, respectively. The remaining NAD in experiment [7] was 10 nM (inactive).

On to `CCC(CC)O[C@@H]1C=C(C(=O)OC)C[C@H](N)[C@H]1NC(C)=O`, for which the red/green cell ratio (normalised) in [1] was 0.99 (inactive). The normalised cell number is 1.01 in [1] (setting [14]) and 1 in experiment [1] (setting [15]). For the same compound, the fold change was 0.882 (inactive) in experiment [5] (setting [16]) and 1.08 in experiment [5] (setting [17]). The cell count came to 8740 in [5] (setting [18]) and 9910 in [5] (setting [19]).

By inhibition is commonly meant the relative decrease from the control value, in per cent. Turning to `CC[C@@]1(O)C(=O)OCc2c1cc1n(c2=O)Cc2cc3cc(O)ccc3nc2-1`, in experiment [1], the red/green cell ratio (normalised) was 0.94 (inactive). The normalised cell number is 0.31 in experiment [1] (setting [14]) and 0.29 in experiment [1] (setting [15]). Also, the AC50 in experiment [2] is 0.0166 µM (active); in [3], 0.148 µM (active). For the same compound, the luciferase signal in [8] is 44 AU (inactive). In addition, the inhibition in experiment [9] (at 0.5 µM, stronger effect = higher value) was 25.9% (inactive) and 5.42% (inactive); in experiment [9] (measured here: combination with BGB IC20, at 0.005 µM), 4.22% and -3.99%; in experiment [9] (measured here: combination with BGB IC40, at 0.005 µM), -42.5% and -15.9%; in experiment [9] (measured here: combination with BGB IC40, at 0.05 µM), -16% and -4.31%; in experiment [9] (measured here: combination with cisplatin, at 0.5 µM, stronger effect = higher value), 62.8% and 48.1%; in experiment [9] (measured here: combination with cisplatin, at 5 µM, stronger effect = higher value), 89.7% and 78.7%. The inhibition was 98.1% and 98.5% in [10] (BGB combo, at 5 µM); 78.7% (inactive) and 83.5% (active) in experiment [10] (at 0.5 µM); 96.5% and 98% in experiment [10] (cisplatin combo, at 5 µM); 82.7% and 84.4% in [10] (measured here: with BGB IC20 combination, at 0.5 µM); 71% and 81.1% in experiment [10] (measured here: with cisplatin IC20 combination, at 0.5 µM); 96.6% and 97.8% in experiment [10] (single agent, at 5 µM). Besides, the inhibition was 23.2% and 34.7% in experiment [11] (BGB IC20 combo, at 0.005 µM); 40.1% and 53.7% in experiment [11] (BGB IC40 combo, at 0.005 µM); 93.9% in experiment [11] (BGB IC40 combo, at 0.05 µM); -30.2% (inactive) and -10.4% (inactive) in experiment [11] (at 0.5 µM); 93.6% and 93.9% in experiment [11] (cisplatin combo, at 0.05 µM); -46.6% and -4.75% in experiment [11] (cisplatin combo, at 0.5 µM). The inhibition in experiment [11] (cisplatin combo, at 5 µM) is -24.4% and 16.7%; in experiment [11] (measured here: 5 uM single agent, at 5 µM), -21.1% and 2.06%; in experiment [12] (at 0.5 µM) it was 99% (active) and 98.8% (active); in experiment [12] (measured here: with BGB IC20, at 0.5 µM) it was 97.9% and 98.3%; in experiment [12] (measured here: with BGB IC20, at 5 µM), 98.2% and 98.3%; in experiment [12] (measured here: with cisplatin IC20, at 0.5 µM), 99.3% and 98.9%. Further, the inhibition was 99.6% and 99.7% in [12] (measured here: with cisplatin IC20, at 5 µM); 99.5% and 99.7% in experiment [12] (single agent, at 5 µM); 69.5% (inactive) and 70% (inactive) in [13] (at 0.5 µM); 63.8% and 64.7% in [13] (measured here: BGB combination, at 0.5 µM); 63.6% and 74.3% in [13] (measured here: BGB combination, at 5 µM); 71.5% and 68.7% in experiment [13] (measured here: cisplatin combination, at 0.5 µM). Moreover, the inhibition in experiment [13] (measured here: cisplatin combination, at 5 µM) is 80.4% and 83.5%.

As to `O=C(O)CCCN1CCN([C@H](c2ccccc2)c2ccc(Cl)cc2)CC1`, in [1], the red/green cell ratio (normalised) was 0.97 (inactive). Moreover, the normalised cell number was 1.14 in [1] (setting [14]) and 1.11 in experiment [1] (setting [15]). Besides, the values for the fold change in [5] (setting [16]) and in experiment [5] (setting [17]) were 0.876 (inactive) and 0.778, respectively. Further, the values for the cell count in [5] (setting [18]) and in [5] (setting [19]) were 8580 and 9800, respectively.

Consider `C[C@H]1COC2=C1C(=O)C(=O)c1c2ccc2c1CCCC2(C)C`, for which the red/green cell ratio (normalised) in [1] was 0.82 (inactive). Moreover, the normalised cell number in experiment [1] (setting [14]) came to 0.98; in experiment [1] (setting [15]), 0.8. Further, the AC50 in [2], in experiment [3] and in experiment [4] was 20.9 µM (active) each time. In experiment [8], the luciferase signal is 80 AU (inactive).
